According to PubChem BioAssay (EPA / NIEHS):
Records with an inconclusive call do not appear. The source made the active and inactive calls. The calls were made as follows: active = hit-call score of the fitted dose curve at least 0.9, where 1 is the maximum; inconclusive = response in the unintended direction; inactive = score below 0.9.

How the values were obtained:
[1] = read-out: Glyceraldehyde-3-phosphate dehydrogenase (Homo sapiens) (UniProt P04406); test: CLD_GAPDH_6hr: CellzDirect (CLD) Gene Expression Assay for Baseline Control (Glyceraldehyde 3-phosphate dehydrogenase) at 6 hours (AID 2283681);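 also: active means increased signal relative to DMSO vehicle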
Summary of the method: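 GAPDH baseline-control readout from qNPA (S1 nuclease digestion, probe hybridization, chemiluminescence) in lysates of cultured human hepatocytes harvested 6 h post-dosing. Chemicals tested at multiple concentrations versus 0.2% DMSO vehicle; microscopy-based cytotoxicity flagged yes/no.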

[2] = read-out: xenobiotic metabolism (CYP1A2), CYP1A2 (gene 1544); test: CLD_CYP1A2_24hr: CellzDirect (CLD) Gene Expression Assay for xenobiotic metabolism (CYP1A2) at 24 hours (AID 2283683)
Summary of the method: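 CYP1A2 mRNA induction measured by quantitative nuclease protection (chemiluminescent) in human primary hepatocytes 24 h after multi-concentration chemical dosing with daily fresh solutions. DMSO (0.2%) baseline; positive-direction fitting; morphology-based cytotoxicity noted.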

[3] = read-out: ABC Transporter (ABCB1), ABCB1 (gene 5243); test: CLD_ABCB1_24hr: CellzDirect (CLD) Gene Expression Assay for ABC Transporter (ABCB1) at 24 hours (AID 2283684)
Summary of the method: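 ABCB1 mRNA induction versus 0.2% DMSO vehicle was read by qNPA chemiluminescence at 24 h. Cultured human hepatocytes from two donor preparations received daily fresh dosing, and phase-contrast cytotoxicity calls were annotated alongside the data.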

[4] = read-out: Broad substrate specificity ATP-binding cassette transporter ABCG2 (Homo sapiens) (UniProt Q9UNQ0); test: CLD_ABCG2_24hr: CellzDirect (CLD) Gene Expression Assay for ABC Transporter (ABCG2) at 24 hours (AID 2283685)
Summary of the method: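 ABCG2 mRNA induction, read as gain of chemiluminescent signal over 0.2% DMSO, was measured by quantitative nuclease protection at 24 h. Cultured human liver hepatocytes were given fresh dosing solutions of test chemicals at several concentrations each day.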

[5] = read-out: Cytochrome P450 2B6 (Homo sapiens) (UniProt P20813); test: CLD_CYP2B6_24hr: CellzDirect (CLD) Gene Expression Assay for xenobiotic metabolism (CYP2B6) at 24 hours (AID 2283686)
Summary of the method: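 qNPA chemiluminescent measurement of mRNA at 24 hours in human primary hepatocyte cultures from two donor preparations, with daily fresh dosing and 0.2% DMSO vehicle as baseline. Morphology-based cytotoxicity flagged yes/no.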

[6] = read-out: Cytochrome P450 3A4 (Homo sapiens) (UniProt P08684); test: CLD_CYP3A4_24hr: CellzDirect (CLD) Gene Expression Assay for xenobiotic metabolism (CYP3A4) at 24 hours (AID 2283689)
Summary of the method: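 CYP3A4 mRNA induction read by quantitative nuclease protection (chemiluminescence) 24 hr after dosing. Cultured human hepatocytes (two donor preparations) treated daily, vehicle 0.2% DMSO; phase-contrast morphology annotates cytotoxicity.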

[7] = read-out: HMG-CoA synthase (HMGCS2), HMGCS2 (gene 3158); test: CLD_HMGCS2_6hr: CellzDirect (CLD) Gene Expression Assay for HMG-CoA synthase (HMGCS2) at 6 hours (AID 2283682);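 also: actives raise HMGCS2 transcript above the 0.2% DMSO vehicle baseline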
Summary of the method: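 HMGCS2 transcript induction read by quantitative nuclease protection with chemiluminescence, 6 h after dosing of primary human hepatocytes. Baseline was 0.2% DMSO vehicle; phase-contrast morphology gave a yes/no cytotoxicity annotation.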

[8] = read-out: Cytochrome P450 2C19 (Homo sapiens) (UniProt P33261); test: CLD_CYP2C19_24hr: CellzDirect (CLD) Gene Expression Assay for xenobiotic metabolism (CYP2C19) at 24 hours (AID 2283687);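 also: activity means mRNA induction above DMSO vehicle baseline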
Summary of the method: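 CYP2C19 mRNA was quantified by qNPA chemiluminescence after 24 h of daily dosing of cultured human primary hepatocytes from two donors; vehicle was 0.2% DMSO, and increases over DMSO baseline were fitted.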

Broad substrate specificity ATP-binding cassette transporter ABCG2 (Homo sapiens), sequence (Q9UNQ0 whole entry, looked up): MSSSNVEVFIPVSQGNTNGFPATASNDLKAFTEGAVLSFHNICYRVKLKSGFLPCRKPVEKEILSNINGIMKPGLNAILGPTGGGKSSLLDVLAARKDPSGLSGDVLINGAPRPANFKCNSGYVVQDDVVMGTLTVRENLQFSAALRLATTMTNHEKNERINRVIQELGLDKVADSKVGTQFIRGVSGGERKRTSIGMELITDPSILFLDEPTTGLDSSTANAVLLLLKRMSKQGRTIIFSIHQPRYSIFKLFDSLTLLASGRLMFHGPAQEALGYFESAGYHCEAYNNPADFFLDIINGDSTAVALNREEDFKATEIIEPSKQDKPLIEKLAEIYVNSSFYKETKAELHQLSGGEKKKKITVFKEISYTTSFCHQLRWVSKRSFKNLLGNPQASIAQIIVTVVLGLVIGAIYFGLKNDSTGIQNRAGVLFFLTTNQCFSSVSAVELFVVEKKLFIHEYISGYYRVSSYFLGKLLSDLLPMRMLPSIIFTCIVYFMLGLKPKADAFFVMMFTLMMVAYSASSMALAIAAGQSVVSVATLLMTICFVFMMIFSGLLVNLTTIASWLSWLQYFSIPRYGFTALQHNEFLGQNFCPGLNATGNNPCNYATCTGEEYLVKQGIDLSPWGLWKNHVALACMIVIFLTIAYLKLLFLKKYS
Glyceraldehyde-3-phosphate dehydrogenase (Homo sapiens), sequence (P04406 whole entry, looked up): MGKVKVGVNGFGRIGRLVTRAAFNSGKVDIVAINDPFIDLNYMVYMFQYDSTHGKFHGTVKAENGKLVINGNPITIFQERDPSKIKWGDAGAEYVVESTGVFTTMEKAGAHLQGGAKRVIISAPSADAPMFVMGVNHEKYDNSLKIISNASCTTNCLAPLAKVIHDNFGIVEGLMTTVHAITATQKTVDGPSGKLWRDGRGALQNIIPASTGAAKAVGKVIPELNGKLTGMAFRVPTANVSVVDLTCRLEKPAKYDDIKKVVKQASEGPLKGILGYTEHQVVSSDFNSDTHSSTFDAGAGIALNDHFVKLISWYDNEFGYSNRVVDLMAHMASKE
Cytochrome P450 3A4 (Homo sapiens), sequence (P08684 whole entry, looked up): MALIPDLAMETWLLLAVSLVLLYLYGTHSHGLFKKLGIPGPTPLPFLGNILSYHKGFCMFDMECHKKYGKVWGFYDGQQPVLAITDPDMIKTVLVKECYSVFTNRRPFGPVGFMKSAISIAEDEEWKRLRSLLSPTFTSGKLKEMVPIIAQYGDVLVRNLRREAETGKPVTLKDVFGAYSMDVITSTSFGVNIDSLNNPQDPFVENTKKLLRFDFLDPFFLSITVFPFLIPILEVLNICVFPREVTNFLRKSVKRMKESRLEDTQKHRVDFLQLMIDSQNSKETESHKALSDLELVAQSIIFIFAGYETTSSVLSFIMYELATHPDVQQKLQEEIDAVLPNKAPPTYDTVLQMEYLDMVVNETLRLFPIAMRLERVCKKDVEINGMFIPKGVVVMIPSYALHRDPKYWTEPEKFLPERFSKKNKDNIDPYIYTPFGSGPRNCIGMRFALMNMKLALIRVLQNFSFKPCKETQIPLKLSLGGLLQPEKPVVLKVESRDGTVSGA
Cytochrome P450 2C19 (Homo sapiens), sequence (P33261 whole entry, looked up): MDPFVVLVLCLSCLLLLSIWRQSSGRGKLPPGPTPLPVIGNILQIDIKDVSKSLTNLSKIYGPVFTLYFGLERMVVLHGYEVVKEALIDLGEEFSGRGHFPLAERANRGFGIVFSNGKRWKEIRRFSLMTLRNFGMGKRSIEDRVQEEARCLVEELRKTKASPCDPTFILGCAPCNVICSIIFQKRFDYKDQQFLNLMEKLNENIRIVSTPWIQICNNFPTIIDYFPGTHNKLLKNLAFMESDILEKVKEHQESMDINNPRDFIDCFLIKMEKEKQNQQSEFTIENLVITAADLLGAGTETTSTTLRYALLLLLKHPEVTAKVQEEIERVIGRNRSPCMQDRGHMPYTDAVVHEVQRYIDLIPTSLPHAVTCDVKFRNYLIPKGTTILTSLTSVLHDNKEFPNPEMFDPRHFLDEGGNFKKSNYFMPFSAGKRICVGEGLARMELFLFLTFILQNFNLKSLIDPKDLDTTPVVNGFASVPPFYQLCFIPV

| Structure (SMILES) | outcome [1] | outcome [2] | outcome [3] | outcome [4] | AC50 [5] | AC50 [6] | outcome [7] | outcome [8] | outcome [6] | AC50 [2] |
| --- | --- | --- | --- | --- | --- | --- | --- | --- | --- | --- |
| CCc1cccc(CC)c1N(COC)C(=O)CCl | inactive | inactive | inactive | inactive | 2690 nM (active) | 15700 nM (active) | – | – | – | – |
| CNC(=O)ON=C(C)SC | inactive | inactive | inactive | inactive | – | – | inactive | inactive | inactive | – |
| CCOP(=O)(SC(C)CC)N1CCSC1=O (stereo unspecified) | inactive | inactive | inactive | inactive | 3260 nM (active) | – | – | – | – | – |
| CCOC(=O)CC(SP(=O)(OC)OC)C(=O)OCC (stereo unspecified) | – | – | inactive | inactive | – | – | – | – | – | 2380 nM (active) |
| Cc1nn(-c2cc(NS(C)(=O)=O)c(Cl)cc2Cl)c(=O)n1C(F)F | inactive | inactive | inactive | inactive | – | – | – | inactive | – | – |
